Results published in PubChem BioAssay (EPA / NIEHS).
“And” between values parts separate entries of the source, which are not always exact repeats. Equal values may be shown once. The source made the active and inactive calls. Rule for the calls: active = hit-call score of the fitted dose curve at least 0.9, where 1 is the maximum; inactive = score below 0.9.

Test: BSK_hDFCGF_SRB: Viability Assessment in the BioMAP Diversity Plus: hDFCGF Assay (AID 2283061)
Details: primary human foreskin fibroblasts
Description: BSK_hDFCGF is a cell-based, multiplexed-readout assay that uses foreskin fibroblast, a human skin primary cell, with measurements taken at 24 hours after chemical dosing in a 96-well plate.BSK_hDFCGF_SRB is an assay component measured in the BSK_hDFCGF assay. It measures 0.1% sulforhodamine related to cell death using Sulforhodamine staining technology.Data from the assay component BSK_hDFCGF_SRB was analyzed into 1 assay endpoint. This assay endpoint, BSK_hDFCGF_SRB, was analyzed with bidirectional fitting relative to DMSO as the negative control and baseline of activity. Using a type of viability reporter, gain or loss-of-signal activity can be used to understand changes in the signaling. Furthermore, this assay endpoint can be referred to as a primary readout, because this assay has produced multiple assay endpoints where this one serves a signaling function. To generalize the intended target to other relatable targets, this assay endpoint is annotated to the cell morphology intended target family, where the subfamily is cell conformation.
The levels of cell surface (or secreted, indicated by the prefix "s") biomarker endpoints were measured by ELISA. Overt cytotoxicity to cells in confluent adherent cultures (all systems other than the BT system) was assessed by measuring total protein levels using sulforhodamine B (SRB) staining in parallel cultures at the time of biomarker measurements, indicated as SRB endpoints. For proliferation assays for adherent cell types, individual cell types are cultured at sub-confluence and relative cell numbers quantified by SRB staining at time points optimized for each system (48 h: 3C and CASM3C systems; 72 h: BT and HDF3CGF systems; 96 h: SAg system). SRB was performed by staining cells with 0.1% SRB after fixation with 10% TCA and reading wells at 560 nm.Viability and proliferation of PBMC (T cells) was quantified by Alamar Blue reduction for the SAg and BT systems. For PBMC viability (referred to as PBMC Cytotoxicity within the assay endpoint names), cells were plated (75,000/well in a 96-well plate) and then chemical samples added for 1 h before addition of activators, SEB and TSST-1 (20 ng/mL final concentration each). Cells were incubated for 90 h. Then, Alamar Blue (20 uL/well) (Invitrogen, Cat DAL1100) was added for 6 h, and the plates were read with a fluorescence microplate reader at 546/580 nm (excitation/emission). For PBMC proliferation, cells were plated and activated as above but incubated for only 16 h prior to addition of Alamar Blue. Plates were read after 6 h.

Row | Structure (SMILES) | AC50 | outcome
1 | O=[N+]([O-])C=Cc1ccccc1 | 20 µM (active) | 
2 | COCC(=O)N(c1c(C)cccc1C)N1CCOC1=O |  | inactive
3 | CC(C)(C)C(O)C(Oc1ccc(-c2ccccc2)cc1)n1cncn1 (stereo not drawn) |  | inactive
4 | Oc1ccc(C2(c3ccc(O)cc3)c3ccccc3-c3ccccc32)cc1 |  | inactive
5 | CCc1cc(C)cc(CC)c1-c1c(OC(=O)C(C)(C)C)n2n(c1=O)CCOCC2 | 31.5 µM (active) | 
6 | CC(C)COP(=O)(OCC(C)C)OCC(C)C |  | inactive
7 | c1ccc(Nc2ccc3ccccc3c2)cc1 | 30.6 µM (active) | 
8 | CC1(C)[C@H](C(=O)O[C@H](C#N)c2cccc(Oc3ccccc3)c2)[C@@H]1C=C(Br)Br |  | inactive
9 | CC(=O)/C=C/c1ccccc1 |  | inactive
10 | O=c1c2ccccc2c(=O)c2c1cc(Cl)c1[nH]c3c([nH]c12)c(Cl)cc1c(=O)c2ccccc2c(=O)c13 |  | inactive
11 | CCCCCCCCCCCC#N | 29.1 µM (active) | 
12 | O=S(=O)(c1ccccc1)c1ccccc1 |  | inactive
13 | O=C1C=CC(=O)C=C1 | 36.3 µM (active) and 12.7 µM (active) | 
14 | COc1ccc(CO)cc1 |  | inactive
15 | CCC(C)c1cc([N+](=O)[O-])cc([N+](=O)[O-])c1OC(=O)C=C(C)C (stereo not drawn) | 11.5 µM (active) | 
16 | O=C(O)CCCc1ccc(N(CCCl)CCCl)cc1 |  | inactive
17 | Oc1cc(Cl)ccc1Cl |  | inactive
18 | Cc1ccc(OP(=O)(Oc2ccc(C)cc2)Oc2ccc(C)cc2)cc1 (tested in a mixture with another compound) | 23.2 µM (active) | 
19 | CC(C)(c1cc(Cl)c(O)c(Cl)c1)c1cc(Cl)c(O)c(Cl)c1 | 16.5 µM (active) | 

Row | Structure (SMILES) | AC50 | outcome
20 | COC(C)(C)CCC[C@H](C)C/C=C/C(C)=C/C(=O)OC(C)C | 30.7 µM (active) | 
21 | CC(C)CCCCCCCOP(=O)(Oc1ccccc1)Oc1ccccc1 | 8.83 µM (active) | 
22 | O=C(CCl)c1ccccc1 | 4.74 µM (active) | 
23 | C=CCN(CC=C)C(=O)C(Cl)Cl |  | inactive
24 | O=P1(NCCCl)OCCCN1CCCl (stereo not drawn) |  | inactive
25 | [Cd+2].[Cl-].[Cl-] |  | inactive
26 | Nc1ccc(-c2ccc(N)c(N)c2)cc1N |  | inactive
27 | N#CCCCCC#N |  | inactive
28 | CC(C)CCCCCCCOC(=O)c1ccccc1C(=O)OCCCCCCCC(C)C |  | inactive
29 | Clc1ccc(-c2ccccc2)cc1 |  | inactive
30 | C=CC(=O)OCC(CC)CCCC (stereo not drawn) | 32.2 µM (active) | 
31 | CCCOC(=O)c1ccccc1C(=O)OCCC |  | inactive
32 | O=C1C(Cl)=C(Cl)C(=O)C(Cl)=C1Cl | 6.62 µM (active) | 
33 | O=[N+]([O-])c1ccc(Cl)cc1 |  | inactive
34 | O=c1[nH]c(Cl)c(Cl)cc1Cl |  | inactive
35 | O=[N+]([O-])O |  | inactive
36 | CC(C)(C)C(=O)CCl |  | inactive
37 | CNC(=O)Oc1cc(C)c(SC)c(C)c1 |  | inactive
38 | CCCC[N+](CCCC)(CCCC)CCCC |  | inactive
